Results on 25 molecules are retold here after PubChem BioAssay (NCATS).

A short description of assay [1]: Primary qHTS for inhibitors of nuclear receptor binding SET domain protein 2 (NSD2) in an RCH-ACV wild type WT cells (2C) (AID 1645877). Further: nearly all actives have a fitted effect of over 70% in size. Further: potency means the concentration at half of the fitted maximal effect. On activity change, negative = cell killing: on the % scale 0 is the no-effect control and ±100 the full control effect.
Assay [2] addresses Glutathione peroxidase 1 (Homo sapiens) (UniProt P07203). The assay can be described thus: Primary qHTS Assay for Inhibitors of Recombinant Selenoprotein Glutathione Peroxidase 1 (GPX1) (AID 1845191). Further: nearly all actives have a fitted effect of over 65% in size. On activity, negative = inhibition: on the % scale 0 is the no-effect control and ±100 the full control effect. In outline:
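10 nM GPX1 + cpd, 30 min RT; start w/ 1 mM GSH, 0.5 mM cumene hydroperoxide, 0.5 mM NADPH, 100 nM GR, 0.01% BSA; buffer 50 mM Tris-HCl pH 7.5, 2 mM EDTA, 150 mM NaCl; Fl 340/450, 0 & 15 min.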
(In qHTS, concentration-response curves come from the screen itself.)

The target of assay [3] is Phospholipid hydroperoxide glutathione peroxidase GPX4 (Homo sapiens) (UniProt P36969). The assay can be described thus: Primary qHTS Assay for Inhibitors of Recombinant Selenoprotein Glutathione Peroxidase 4 (GPX4) (AID 1845192). Further: series mostly up to about 50 µM; on the % scale 0 is the no-effect control and ±100 the full control effect; nearly all actives have a fitted effect of over 65% in size. Put shortly: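 NADPH consumption, followed by fluorescence at 340/450 nm between 0 and 15 min, reports GPX4 activity via coupled glutathione reductase (100 nM). Enzyme 200 nM was pre-exposed to compound 30 min; 0.5 mM cumene hydroperoxide and 1 mM GSH served as substrates.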
Sequence of Phospholipid hydroperoxide glutathione peroxidase GPX4 (Homo sapiens) (P36969 whole entry, looked up): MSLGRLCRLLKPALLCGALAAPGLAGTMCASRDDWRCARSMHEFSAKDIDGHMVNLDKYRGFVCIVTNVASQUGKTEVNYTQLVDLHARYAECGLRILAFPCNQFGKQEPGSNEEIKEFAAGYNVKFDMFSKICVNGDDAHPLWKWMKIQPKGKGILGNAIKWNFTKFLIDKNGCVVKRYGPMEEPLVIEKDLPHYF

The target in assay [4] is Luciferin 4-monooxygenase (Photinus pyralis) (UniProt P08659). Put plainly: Primary firefly luciferase (FLuc) qHTS assay for identification of artifact compounds. (AID 1845220). Further: nearly all actives have a fitted effect of over 60% in size. Further: potency means the concentration at half of the fitted maximal effect.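 On activity change, negative = inhibition: series mostly up to about 54 µM; plate controls were DMSO vehicle for no effect and no enzyme for full effect.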 In outline: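 Cell-free, 1536-well qHTS. Buffer pH 7.6 with 0.01% Tween-20 and 0.05% BSA; 10 uM D-luciferin, 10 uM ATP; 10 nM P. pyralis luciferase; luminescence after 5 min.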
The nature of assay [5]: Primary fluorescence-based thiol-reactive (MSTI) qHTS assay for identification of artifact compounds. (AID 1845221).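 Further: series mostly up to about 54 µM; thiol-reactive compounds lower the probe fluorescence signal; nearly all actives have a fitted effect of over 65% in size.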 Put shortly: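 MSTI probe at 4 uM final in 2% DMSO/PBS pH 7.4; compounds, 1 h at room temperature in dark. Fluorescence Ex/Em 525/598 nm, normalised to Acetyl-MSTI and MSTI, fitted to 4-parameter Hill.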
A short description of assay [6]: Primary redox qHTS assay for identification of artifact compounds. (AID 1845223).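 Further: 0% = DMSO and 100% = reference compound.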 In outline: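 Amplex Red (25 uM) and HRP (250 mU/mL) in HBSS, with compounds for 15 min, then 250 uM DTT for 30 min, room temperature, dark. Fluorescence 525/598 nm read; normalized to DMSO and 10 uM DA3003; Hill fit.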
For assay [7], the system named is Nanoluciferase (engineered Oplophorus gracilirostris luciferase). Put plainly: Primary Nanoluciferase (NLuc) qHTS assay for identification of artifact compounds. (AID 1845222).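 Further: series mostly up to about 54 µM; 0% = DMSO and -100% = no enzyme.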 Put shortly: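 Compounds are pinned into diluted (1:55) conditioned medium of NLuc-expressing S16 cells and held 15 min at room temperature protected from light. Nano-Glo substrate follows, and luminescence is read 5 min later.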

Structures are written as SMILES. A number with no mark means an inactive call. Inconclusive results are not listed. The source made the active and inactive calls. The call rests on the fitted dose curve; in most records, active means well fitted curve in the direction sought with a large enough effect; inconclusive means small, poorly fitted or top-dose-only effect, or another doubt; inactive means no such curve, though single readings can be large; an effect the other way counts as inactive or inconclusive.

Sequence of Glutathione peroxidase 1 (Homo sapiens) (P07203 whole entry, looked up): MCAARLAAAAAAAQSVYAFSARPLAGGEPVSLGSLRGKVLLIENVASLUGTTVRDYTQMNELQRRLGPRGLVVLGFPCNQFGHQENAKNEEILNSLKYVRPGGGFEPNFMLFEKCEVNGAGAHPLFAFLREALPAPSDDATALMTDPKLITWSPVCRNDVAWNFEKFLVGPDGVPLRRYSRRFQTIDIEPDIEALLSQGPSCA

Regarding `COc1ccccc1NC(=O)OCC1CCN(C(=O)OC(C)(C)C)CC1`, the Potency entry in assay [1], in assay [2], in assay [3], in assay [4], in assay [5] and in assay [6] was “inactive” throughout.
Regarding `CC(C)C(C(=O)N(C)C(C)C(N)=O)N(C)C(=O)C1CCCN1C(=O)/C=C/C=C/C(O)C(C)O` (stereo not drawn), the Potency entry in assay [1], in assay [2], in assay [3], in assay [4], in assay [5] and in assay [7] was “inactive” throughout. For the same molecule, the Potency result in assay [6] was “inactive”.
Turning to `C[C@@H]1CN(Cc2ccccc2)C[C@H]1c1nc2c(cnn2C2CCOCC2)c(=O)[nH]1`, the Potency result in assay [1], in assay [2], in assay [3], in assay [4], in assay [5] and in assay [7] was “inactive” in each case. For the same molecule, the Potency result in assay [6] was “inactive”.
Turning to `C=C(C)C1CCC(C)C12CC(O)C1(C)OC1C2OC(=O)C(N)CCC(=O)O` (stereo not drawn), the Potency result in assay [1], in assay [2], in assay [3], in assay [4], in assay [5] and in assay [7] was “inactive” in each case. For the same molecule, in assay [6], the Potency entry was “inactive”.
On to `C=C(C(=O)OC)C1C(O)CC2(C)C(O)CCC(=O)C2C1O` (stereo not drawn), for which the Potency result in assay [1], in assay [2], in assay [3], in assay [4], in assay [5] and in assay [7] was “inactive” throughout. Also, in assay [6], the Potency result was “inactive”.
On to `Cc1ccccc1C#Cc1ccc(CCC(=O)O)cc1`, for which the Potency entry in assay [1], in assay [2], in assay [3], in assay [5] and in assay [6] was “inactive” in each case. Moreover, the Potency in assay [4] is 4.26 µM (active).
Regarding `C=C1CCC2C(C)(C(=O)OC)CCCC2(C)C1CCC(C)CC(=O)O` (stereo not drawn), the Potency result in assay [1], in assay [2], in assay [3], in assay [4], in assay [5] and in assay [7] was “inactive” in each case. Further, the Potency entry in assay [6] was “inactive”.
Consider `C=CC(C)(O)C(O)CC1C(C)(O)C(O)C(O)C2C(C)(C)CCCC21C` (stereo not drawn), for which the Potency result in assay [1], in assay [2], in assay [3], in assay [4], in assay [5] and in assay [7] was “inactive” in each case. Further, the Potency entry in assay [6] is “inactive”.
Turning to `CC1(C)CCC2(C(=O)OC3OC(CO)C(O)C(O)C3O)CCC3(C)C(=CCC4C5(C)CCC(OC6OC(C(=O)O)C(OC7OC(CO)C(O)C(O)C7O)C(OC7OC(CO)C(O)C(O)C7O)C6O)C(C)(C)C5CCC43C)C2C1` (stereo not drawn), the activity change, negative = cell killing in assay [1] is -7.84% [at 9.23 µM]. Also, the Potency result in assay [2] and in assay [3] was “inactive” throughout. Moreover, in assay [4], the activity change, negative = inhibition was -0.248% [at 11.6 µM]. Also, the activity change, negative = thiol reactive in assay [5] is 123% [at 11.5 µM]. In addition, the activity, negative = inhibition in assay [7] was 1.02% [at 11.6 µM]. Besides, the redox activity (% of DA3003) in assay [6] was 10.6% [at 11.5 µM].
For the molecule `C=C(CCC1=C(C)[C@H]2[C@H](CC3[C@@H]4CC=C5C[C@@H](O)C[C@@H](O)[C@]5(C)C4[C@H](O)C[C@@]32C)O1)CO[C@@H]1O[C@H](CO)[C@@H](O)[C@H](O)[C@H]1O` (stereo partly drawn), the Potency in assay [1] was 0.963 µM (active). Besides, the Potency entry in assay [2], in assay [3], in assay [4], in assay [5] and in assay [6] was “inactive” throughout.
For the molecule `COc1cc(Br)c(S(=O)(=O)Nc2ccc(C(F)(F)F)c(O[C@@H]3CCN(C)C3)c2)cc1OC`, the Potency entry in assay [1], in assay [2], in assay [3], in assay [4], in assay [5] and in assay [6] was “inactive” throughout.
As for `COc1ccc(/C=C/C(=O)O[C@@H]2[C@@H](O)[C@H](C)O[C@@H](O[C@H]3[C@@H]4C=CO[C@@H](O[C@H]5O[C@@H](CO)[C@H](O)[C@@H](O)[C@@H]5O)[C@@H]4[C@@]4(CO)O[C@@H]34)[C@@H]2OC(C)=O)cc1`, the Potency entry in assay [1], in assay [2], in assay [3], in assay [4] and in assay [7] was “inactive” in each case.
Consider `C[C@@H]1CC[C@]2(C(=O)O)CC[C@]3(C)C(=CCC4[C@@]5(C)C[C@@H](O)[C@H](O)[C@@](C)(CO)C5CC[C@]43C)C2[C@]1(C)O` (stereo partly drawn), for which the Potency result in assay [1], in assay [2], in assay [3], in assay [4] and in assay [7] was “inactive” in each case.
For the molecule `C/C1=C\CC[C@H](C)CCO[C@@H]2O[C@H](CO[C@@H]3OC[C@](O)(COC1=O)[C@H]3O)[C@@H](O)[C@H](O)[C@H]2O`, the Potency result in assay [1], in assay [2], in assay [3], in assay [4] and in assay [7] was “inactive” in each case.
In the case of `CO[C@H]1/C=C\O[C@@]2(C)Oc3c(C)c(O)c4c(O)c(c5c(nc6cc(C)ccn65)c4c3C2=O)NC(=O)/C(C)=C\C=C/[C@H](C)[C@H](O)[C@@H](C)[C@@H](O)[C@@H](C)[C@H](OC(C)=O)[C@@H]1C`, the Potency in assay [1] was 10.3 µM (active). Further, the Potency entry in assay [2], in assay [3], in assay [4] and in assay [7] was “inactive” in each case.
Consider `Cc1ccc(C(=O)N(CCCN)C(c2oc3cc(Cl)ccc3c(=O)c2Cc2ccccc2)C(C)C)cc1` (stereo not drawn), for which the Potency entry in assay [1], in assay [2], in assay [3], in assay [4] and in assay [7] was “inactive” throughout.
For `C/C=C/C1=CC2=C(CO1)C(=O)C(C)(O)C(OC(=O)c1c(C)cc(OC)cc1O)C2` (stereo not drawn), the Potency in assay [1] is 4.5 µM (active). Besides, the Potency result in assay [2], in assay [3], in assay [4] and in assay [7] was “inactive” in each case.
On to `CC(=O)CC1CCC(C(C)C(=O)OCC(O)CO)O1` (stereo not drawn), for which the Potency result in assay [1], in assay [2], in assay [3], in assay [4] and in assay [7] was “inactive” in each case.
Regarding `C/C=C/C(O)C1OC(=O)CC1Nc1ccc(C(=O)O)cc1` (stereo not drawn), the Potency result in assay [1], in assay [2], in assay [3], in assay [4] and in assay [7] was “inactive” throughout.
In the case of `CC(O)CCC1C(CO[C@@H]2O[C@H](CO)[C@@H](O)[C@H](O)[C@H]2O)CC(O)CC1(C)C` (stereo partly drawn), the Potency result in assay [1], in assay [2], in assay [3], in assay [4] and in assay [7] was “inactive” in each case.
Take `C[C@@H]1O[C@@H](O[C@H]2[C@H](O)[C@@H](O)[C@H](O[C@H]3[C@H](O[C@H]4CC[C@@]5(C)C(=CC[C@@H]6C5CC[C@]5(C)[C@@H]7[C@H](C[C@@H]65)O[C@]5(CC[C@@](C)(CO[C@@H]6O[C@H](CO)[C@@H](O)[C@H](O)[C@H]6O)O5)[C@H]7C)C4)O[C@H](CO)[C@@H](O)[C@@H]3O)O[C@@H]2CO)[C@H](O)[C@H](O)[C@H]1O` (stereo partly drawn): in assay [1], the Potency is 2.18 µM (active). Moreover, the Potency result in assay [2] and in assay [3] was “inactive” each time. Besides, in assay [4], the activity change, negative = inhibition is -0.0839% [at 11.6 µM]. Further, in assay [7], the activity, negative = inhibition was 1.75% [at 11.6 µM].
In the case of `C=C1C[C@]23C[C@H]1CC[C@H]2[C@]1(C)CCC[C@@](C)(C(=O)O)[C@H]1[C@@H]3C(=O)O`, the Potency result in assay [1], in assay [2], in assay [3], in assay [4] and in assay [7] was “inactive” throughout.
On to `C=C1C[C@]23C[C@H]1CC[C@H]2C1=C[C@H]2OC(=O)[C@@](C)([C@H]1[C@@H]3C(=O)O)[C@H]2O`, for which the Potency result in assay [1], in assay [2], in assay [3], in assay [4] and in assay [7] was “inactive” in each case.
Consider `OC[C@H]1O[C@@H](Oc2cc(O)c3c(c2)O[C@@H](c2ccc(O)cc2)[C@H](O)C3)[C@H](O)[C@@H](O)[C@@H]1O`, for which the Potency entry in assay [1], in assay [2], in assay [3], in assay [4] and in assay [7] was “inactive” in each case.
In the case of `C=C1C(OC2OCC(O)C(O)C2O)CC2C(C)(C)C(O)CCC2(C)C1CC/C(C)=C\CO` (stereo not drawn), the Potency in assay [1] was 8.93 µM (active). Besides, the Potency result in assay [2], in assay [3], in assay [4] and in assay [7] was “inactive” throughout.
